According to PubChem BioAssay AID624116 (National Center for Advancing Translational Sciences (NCATS), 2012):
Inconclusive results are not listed. Values without a mark were called inactive. Activity calls are given as the source filed them. The call rests on the fitted dose curve; in most records, active means well fitted activation curve with a large enough effect; inconclusive means small, poorly fitted or top-dose-only effect; inactive means no such curve, though single readings can be large or run the other way.

Assay: qHTS Assay for Rab9 Promoter Activators: Hit Validation Using Renilla Luciferase Read-Out for Rab9; on activation, negative = inhibition: % of control where 0% means no effect
Details: Huh7 Rab9 promoter Renilla luciferase reporter, 24 h; series mostly up to 76.9 µM; activation, negative = inhibition: at the top concentration
Outline: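 Luciferase reporter read-out: promoter activation measured by luminescence after 10 min with detection reagent at room temperature. Cells were Huh7 with a stable promoter-luciferase construct, treated 24 h at 37 deg C.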
Potency means the concentration at half of the fitted maximal effect.

| SMILES | activation, negative = inhibition [%] | Potency |
| --- | --- | --- |
| NCCOc1ccccc1-c1ccccc1 | 2.31 | – |
| O=C(C[N+]1(CC#Cc2ccccc2)CCCCC1)c1ccccc1 | 2.41 | – |
| COc1ccc(NC(=O)CSc2ccc([N+](=O)[O-])cc2)cc1S(=O)(=O)N1CCOCC1 | -11.2 | – |
| Cc1csc(NC(=O)CSc2nnc(-c3ccncc3)o2)n1 | -4.81 | – |
| COc1ccc(NC(=O)CCCN2C(=O)C(c3ccccc3)Oc3cccnc32)cc1OC (configuration not stated) | -24.3 | – |
| O=C(CSc1nnc(-c2ccc([N+](=O)[O-])cc2)o1)Nc1ccccn1 | -5.92 | – |
| CC1CCc2sc(C(=O)NNC(=S)NC3CC3)cc2C1 (configuration not stated) | -53.2 | – |
| COCCNC(=O)C1CCC(CNS(=O)(=O)c2ccc(F)cc2)CC1 (configuration not stated) | -3.79 | – |
| O=C(N/N=C/c1ccc(-c2ccc(Br)cc2)o1)c1ccc2c(c1)OCO2 | -4.86 | – |
| Cc1ccc(NC(=O)Nc2cccc3ccccc23)cc1 | -5.88 | – |
| O=C(CCCOc1ccc(Cl)cc1)N1CCCCC1 | -14.9 | – |
| Cc1cc(C)c2c(N)c(C(=O)Nc3ccc([N+](=O)[O-])cc3)sc2n1 | -4.2 | – |
| O=C(COc1ccccc1F)Nc1ccc(-c2nc3ccccc3s2)cc1 | -35.1 | – |
| COc1ccccc1C(=O)Nc1nnc(SCC(=O)NC2CCCC2)s1 | 8.95 | – |
| N#CC/C(N)=N/NC(=O)CCCNc1ncc(C(F)(F)F)cc1Cl | -11.4 | – |
| CN(C)/C=N/c1c(C#N)cnn1-c1nc2ccccc2s1 | -4.94 | – |
| CC(C)C(NC(=O)c1ccc([N+](=O)[O-])cc1Cl)C(=O)N1CCCC1 (configuration not stated) | 6.26 | – |
| COc1ccc(/C=C\C(=O)c2c(O)ccc3c(C)cc(=O)oc23)cc1OC | -55.5 | – |
| Cc1ccc(NC(=O)NC(=O)c2ccccc2)cc1F | 3.8 | – |

| SMILES | activation, negative = inhibition [%] | Potency |
| --- | --- | --- |
| O=C(C1COc2ccccc2O1)N1CCN(S(=O)(=O)c2ccccc2)CC1 (configuration not stated) | -3.31 | – |
| CCOC(=O)C1(Cc2cccc(Cl)c2)CCCN(C(=O)CCSC)C1 (configuration not stated) | -4.46 | – |
| COCc1cc(C)nc(N/N=C/c2ccc(-c3ccc(Cl)cc3[N+](=O)[O-])o2)c1C#N | -12.3 | – |
| COCCNC(=O)Cn1nc(-c2ccccc2)c2ccccc2c1=O | -3.11 | – |
| CCOC(=O)c1ccccc1NC(=O)CSc1nnc(Cc2cccn2C)n1-c1ccc(F)cc1 | – | 36.8 µM (active) |
| Cc1ccc(S(=O)(=O)N2CCN(c3cnn(C)c(=O)c3Cl)CC2)cc1 | -1.64 | – |
| CCN(Cc1nc2cc(Cl)ccc2c(=O)[nH]1)C(=O)C1CC(=O)N(c2cccc3ccccc23)C1 (configuration not stated) | 10.1 | – |
| CC1CCCN(S(=O)(=O)c2ccc(C(=O)Nc3nnc(-c4ccncc4)o3)cc2)C1 (configuration not stated) | -50.3 | – |
| CCOc1cc(C2C(C#N)=C(N)Oc3n[nH]c(C)c32)ccc1OCCN1CCOCC1 (configuration not stated) | 4.94 | – |
| CC(=O)c1c(C)[nH]c(C(=O)Nc2cccc(S(=O)(=O)N(C)C)c2)c1C | – | 20.7 µM (active) |
| Cc1c(C(O)CN2CCN(Cc3ccc4c(c3)OCO4)CC2)c2ccccc2n1C (configuration not stated) | 10.8 | – |
| COc1ccc(-n2cc(-c3ccc(Cl)cc3)[nH]c2=S)cc1 | -6.48 | – |
| CC(C)(C)C(=O)N/C(N)=N/c1nc2ccccc2o1 | -60.7 | – |
| O=C(NC1CCCC1)C(c1ccc(F)cc1)N(C(=O)c1csnn1)c1ccccc1 (configuration not stated) | -4.88 | – |
| O=C(CSc1nnc(-c2ccccn2)o1)Nc1ccccc1F | -6.23 | – |
| CCCC(C)NC(=O)c1ccc(OCc2ccc(Cl)cc2)c(OC)c1 (configuration not stated) | -18.8 | – |
| COCC1CCN(C(=O)c2ccc3oc(Cc4ccccc4)nc3c2)C1 (configuration not stated) | -13.7 | – |
| Cc1ccc(C2C3=C(CC(C)(C)CC3=O)N(CCN3CCOCC3)C3=C2C(=O)CC(C)(C)C3)cc1 | – | 20.7 µM (active) |
